Screening results (PubChem)
An excerpt weighted towards active compounds, which were near 2.4% of everything screened.
ANO1 activ: activates or potentiates the mouse TMEM16A chloride channel; AID 623877; Q8BHY3; HEK293 TMEM16A/YFP-H148Q/I152L, iodide quench fluorescence; stronger effect = lower value; B-score at 10 µM; actives 0.3% (n = 340,000);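 active = fluorescence-ratio B-score plate-corrected deviation score at least 3 library SD below zero, with starting fluorescence score within 5 deviations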;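 note: channel opened by trigger with iodide after compound preincubation; score built on the fluorescence ratio of max minus min over baseline; more negative score means more quench and so TMEM16A activation or potentiation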
Target sequence (Q8BHY3 whole entry, looked up): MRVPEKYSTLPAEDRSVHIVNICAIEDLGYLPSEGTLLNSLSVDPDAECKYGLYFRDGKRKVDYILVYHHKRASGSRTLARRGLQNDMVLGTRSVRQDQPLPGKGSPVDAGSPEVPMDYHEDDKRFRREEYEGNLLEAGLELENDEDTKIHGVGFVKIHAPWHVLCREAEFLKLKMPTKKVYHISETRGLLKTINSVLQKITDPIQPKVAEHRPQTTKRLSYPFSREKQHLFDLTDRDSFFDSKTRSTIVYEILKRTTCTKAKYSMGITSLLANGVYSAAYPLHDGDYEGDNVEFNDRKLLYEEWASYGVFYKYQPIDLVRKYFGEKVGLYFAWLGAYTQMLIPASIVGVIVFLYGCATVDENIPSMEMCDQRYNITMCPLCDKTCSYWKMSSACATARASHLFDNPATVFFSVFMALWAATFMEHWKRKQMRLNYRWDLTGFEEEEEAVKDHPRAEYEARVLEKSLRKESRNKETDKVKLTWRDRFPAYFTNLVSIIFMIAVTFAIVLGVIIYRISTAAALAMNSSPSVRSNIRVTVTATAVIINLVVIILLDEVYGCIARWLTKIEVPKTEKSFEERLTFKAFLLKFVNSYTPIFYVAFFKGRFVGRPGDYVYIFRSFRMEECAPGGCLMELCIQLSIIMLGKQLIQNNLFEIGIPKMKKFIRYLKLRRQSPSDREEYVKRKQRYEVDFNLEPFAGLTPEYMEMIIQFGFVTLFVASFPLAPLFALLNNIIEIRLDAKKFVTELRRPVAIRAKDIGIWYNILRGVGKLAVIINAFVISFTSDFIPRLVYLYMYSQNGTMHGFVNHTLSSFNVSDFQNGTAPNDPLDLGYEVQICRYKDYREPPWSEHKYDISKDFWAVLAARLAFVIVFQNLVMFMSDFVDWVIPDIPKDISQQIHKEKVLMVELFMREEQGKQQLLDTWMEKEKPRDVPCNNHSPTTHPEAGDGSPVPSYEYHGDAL
ANO1 block: mouse TMEM16A channel inhibition, primary screen | Q8BHY3 | HEK293 TMEM16A/YFP iodide influx fluorescence, ionomycin | normalized B-score (activity score, 25-100; higher = stronger inhibition) at 10 µM | actives 1.2% (n = 310,000) | AID 588511;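 active = ratio plate-corrected score three or more library SD toward inhibition, starting fluorescence score within five deviations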;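 note: score derived from kinetic fluorescence span divided by baseline fluorescence per well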
CHT PAM: allosteric activators of human choline transporter CHT; B-score at 10 µM; Q9GZV3; AID 488977; CHT-expressing cells, membrane potential dye, choline EC20; stronger effect = higher value; LV-AA mutant CHT in HEK293 cells; actives 0.49% (n = 310,000);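 active = initial fluorescence not abnormally high and integrated response B-score, plate-corrected, over 3 SD above library mean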
CHT block: human CHT choline transport inhibition. AID 488975. CHT-expressing cells, membrane potential dye, choline response; stronger effect = lower value. actives 0.86% (n = 310,000). B-score at 10 µM. Q9GZV3;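 active = B-score over 3 SD under the library average, and starting fluorescence ratio not unusually high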;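 note: choline stimulus applied at its EC90 after an EC20 pre-addition; B-score computed on integrated fluorescence ratio after choline addition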
Numbers without * were called inactive; i = inactive; x = no result given.

SMILES	ANO1 activ	ANO1 block	CHT PAM	CHT block
CCOc1ccc(CNc2ccc(S(N)(=O)=O)cc2)cc1	-5.1*	i	i	i
O=[N+]([O-])c1ccc(NC(=S)NCCc2ccc(F)cc2)cc1	-4.9*	100*	i	i
Cc1cc2c(=O)n(Cc3ccco3)c(SCC(=O)c3ccc(Cl)s3)nc2s1	i	25*	i	i
CS(=O)(=O)C1=NSC2=NC(=O)/C(=C\c3cccn3-c3ccccc3Cl)C(=N)N21	i	i	i	i
CC1Cc2ccccc2N1C(=O)CSc1nn2c(=O)c(C(C)(C)C)nnc2s1 (stereo not given)	-37*	i	i	i
CCCC(=O)N1CCN(c2ccc(NC(=O)c3cc4ccccc4o3)cc2Cl)CC1	i	100*	i	-7.4*
CN(C)CC(CCC(CN(C)C)C(=O)c1ccccc1)C(=O)c1ccccc1 (stereo not given)	-9.5*	x	x	x
COc1ccc2occ(C(=O)c3ccccc3)c2c1	i	i	i	i
CCOC(=O)CCC(=O)NNC(=O)c1ccc(NC(=O)c2ccccc2)cc1	-6.8*	i	i	i
COc1ccc2nc(C(F)(F)Cl)c(C#N)c(N)c2c1	i	i	i	i
O=C(CSc1nnc(Cn2nnc3ccccc32)o1)N(Cc1ccc(Cl)cc1)c1ccccc1	i	100*	i	i
Cc1ccc(CN(C(=O)C(F)(F)F)C(C(=O)NC2CCCCC2)c2ccco2)cc1 (stereo not given)	i	i	i	i
Cc1ccc(S(=O)(=O)/N=C2/NC(=O)/C(=C/c3cc([N+](=O)[O-])ccc3O)S2)cc1	i	i	i	i
O=C(O)c1cccc(NC(=S)NC(NC(=O)c2ccco2)C(Cl)(Cl)Cl)c1 (stereo not given)	i	i	i	i
CCOc1ccc(OCCC(=O)OCC(=O)Nc2ccc(C)c(S(=O)(=O)N3CCCCC3)c2)cc1	i	100*	i	i
COc1ccc(-c2cn3cccnc3n2)cc1NC(=O)C(C)Oc1ccccc1 (stereo not given)	i	i	i	i
CCCCCCSc1ccc([C@H]2N[C@@](C)(C(=O)OC)[C@H]3C(=O)N(C)C(=O)[C@@H]23)cc1	i	100*	i	i
COc1cc(OC)cc(-c2c(-c3cccs3)c3cc(-c4ccc(OCc5ccccc5)cc4)ccc3n2C)c1	i	x	x	x
CCN(CC)S(=O)(=O)c1ccc(-c2nnc(SCC(=O)N3CCOCC3)o2)cc1	i	i	i	i
O=C(COC(=O)C1CCCN1C(=O)c1cccs1)Nc1ccc2c(c1)OCO2 (stereo not given)	-20*	i	i	i
O=C(NN1C(=O)/C(=C\c2ccc(O)c([N+](=O)[O-])c2)SC1=S)c1ccccc1Cl	-5.5*	i	i	i
CN1CCc2c(sc3nc(SCC(=O)N4CCCCC4)n(-c4ccccc4)c(=O)c23)C1	i	i	i	i
O=S(=O)(Nc1ncnc2sc3c(c12)CCC3)c1ccc(Cl)s1	i	25*	i	i
Cc1cc(C)c(N2CCN(S(=O)(=O)N3CCCCCC3)CC2)c(C)c1	-22*	25*	i	i
CC1=NN(C(=O)c2ccc(Cn3nc(C)c([N+](=O)[O-])c3C)cc2)C(O)(C(F)(F)F)C1 (stereo not given)	i	i	i	i
SMILES	ANO1 activ	ANO1 block	CHT PAM	CHT block
CC(C)Cn1c(-c2ccco2)n[nH]c1=S	i	25*	i	i
CCCSc1nnc(NC(=O)Nc2ccc(F)cc2)s1	i	100*	i	i
Cc1cc(=O)[nH]c(SCC(=O)Nc2ccc(Br)cc2)c1C#N	i	100*	i	i
Cc1nc2ccccc2n1CC(O)COc1ccc(Br)cc1 (stereo not given)	i	25*	i	i
CC(=O)NCCSc1ccc(S(=O)(=O)N2CCCC2)cn1	-21*	x	x	x
CC1=CC(c2ccc(Cl)cc2)n2ncnc2N1 (stereo not given)	i	i	i	i
Cc1cc(N2CCOCC2)nc(C(C)C)n1	i	i	i	i
Oc1ccccc1Oc1ncc(Br)c(Cl)n1	i	i	i	i
C#CCOCCOCCOCCNc1nc(N2CCN(C(=O)CCCCCCCCCCNC(=O)[C@H]([C@@H](C)CC)n3cc(CCCCN=C(N)N)nn3)CC2)nc(N2CCN(C(=O)CCCCCCCCCCNC(=O)[C@H](CCCCN)n3cc(C)nn3)CC2)n1	x	i	6.3*	i
COc1ccccc1NC(=O)CSc1nnnn1-c1ccc2c(c1)OCO2	-7.5*	i	i	i
COc1ccc(CN2Cc3cccc4c3[C@@H](CC2=O)[C@H](O)[C@H](O)C4)cc1	-9.2*	x	x	x
Cn1c(Sc2ccc(Br)cc2)c(C=O)c2ccccc21	i	100*	i	i
COC(=O)C1=C(N)Oc2cc(C)n(Cc3ccncc3)c(=O)c2C1c1cccnc1 (stereo not given)	-15*	i	i	i
COc1ccc(-c2nn(-c3ccccc3)cc2C(=O)N/N=C/c2ccc([N+](=O)[O-])o2)cc1	-6.9*	i	i	i
NC(=O)CSC1=Nc2ccccc2C2=NC(CC(=O)NCc3cccs3)C(=O)N12 (stereo not given)	i	i	i	i
Cc1ccc(N2CCN(S(=O)(=O)c3ccc(F)c(C)c3)CC2)c(C)c1	-11*	i	i	i
O=c1oc2ccccc2cc1-c1nc2ccccc2o1	i	i	i	i
O=C(CSc1nc2ccccc2o1)Nc1cc(C(F)(F)F)ccc1N1CCOCC1	i	i	i	i
O=C(N/N=C/c1cc([N+](=O)[O-])ccc1O)C1CCCCC1	i	i	i	i
COc1cc(/C=C2\S/C(=N/S(=O)(=O)c3ccc(C)cc3)NC2=O)c([N+](=O)[O-])cc1OC	i	i	i	-7.4*
Cc1c(Cl)cccc1NC(=O)C1CCN(S(C)(=O)=O)CC1	i	i	i	i
COCCN1Cc2cccc(C(=O)Nc3ccc(C)cc3)c2C1=O	i	i	i	i
CC(=O)c1sc(Nc2nc3ccc(F)cc3s2)nc1C	i	25*	i	i
CNC(=O)c1ccsc1NC(=O)CCS(=O)(=O)c1ccc(Cl)cc1	i	i	i	i
CC1=NN(c2ccccc2)C(=O)C1C=Nc1ccccc1O (stereo not given)	i	i	i	-5.2*
SMILES	ANO1 activ	ANO1 block	CHT PAM	CHT block
O=C(COC(=O)c1ccc(Sc2ccccc2)c([N+](=O)[O-])c1)NC1CCS(=O)(=O)C1 (stereo not given)	i	i	i	i
COC(=O)c1cccc(CSc2nc3ccccc3[nH]2)c1	i	25*	i	i
COc1ccc(C(=O)N2CCN(c3ccc(C(C)=O)cc3)CC2)cc1S(=O)(=O)N1CCCC1	i	x	x	x
CC1CCC2(CC1)NC(=O)N(CC(=O)Nc1sc3c(c1C(N)=O)CCC3)C2=O (stereo not given)	i	i	i	i
COc1ccc(C2C(C(=O)c3ccco3)=C(O)C(=O)N2c2nnc(C)s2)cc1OC (stereo not given)	i	i	i	i
CC(C)n1c(=NC(=O)c2ccco2)c(C#N)cc2c(=O)n3ccccc3cc21	i	i	7.2*	i
O=C(c1cccc(S(=O)(=O)N2CCN(c3ccccc3)CC2)c1)N1CCCC(C(F)(F)F)C1 (stereo not given)	i	25*	i	i
